TEAD-YAP inh = TEAD-YAP interaction inhibition, primary screen, TEAD-YAP interaction inhibitor project, luminescence, HEK-TIYL cells; TEAD-Gal4/YAP UAS-luciferase luminescence; AID 1259422, 2018; hit rate 1.4% among 640,000; inhibition, % at 9.12 µM; in the data active = inhibition above about 32%;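 note: 0% = median of test compound wells and 100% = reference inhibitor wells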
FBW7 act = FBW7 E3 ligase activators, primary screen, biochemical, AlphaScreen, human; hit rate 0.13% among 650,000; normalized activity (activation), % at 26.1 µM; AlphaScreen FBW7–phospho-cyclin E peptide binding, activator screen; in the data active = normalized activity above about 1.9%;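 note: purified mutant Fbw7 with reduced substrate affinity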
MITF inh = MITF inhibitors, primary screen, biochemical, AlphaScreen, human | AlphaScreen MITF homodimerization, bead proximity signal | AID 1259374, 2018 | hit rate 0.91% among 650,000 | Microphthalmia-associated transcription factor (Homo sapiens), O75030 | inhibition, % at 2.6 µM; in the data active = inhibition above about 50%;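 note: 0% = vehicle wells with protein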
Target sequence (O75030 whole entry, looked up): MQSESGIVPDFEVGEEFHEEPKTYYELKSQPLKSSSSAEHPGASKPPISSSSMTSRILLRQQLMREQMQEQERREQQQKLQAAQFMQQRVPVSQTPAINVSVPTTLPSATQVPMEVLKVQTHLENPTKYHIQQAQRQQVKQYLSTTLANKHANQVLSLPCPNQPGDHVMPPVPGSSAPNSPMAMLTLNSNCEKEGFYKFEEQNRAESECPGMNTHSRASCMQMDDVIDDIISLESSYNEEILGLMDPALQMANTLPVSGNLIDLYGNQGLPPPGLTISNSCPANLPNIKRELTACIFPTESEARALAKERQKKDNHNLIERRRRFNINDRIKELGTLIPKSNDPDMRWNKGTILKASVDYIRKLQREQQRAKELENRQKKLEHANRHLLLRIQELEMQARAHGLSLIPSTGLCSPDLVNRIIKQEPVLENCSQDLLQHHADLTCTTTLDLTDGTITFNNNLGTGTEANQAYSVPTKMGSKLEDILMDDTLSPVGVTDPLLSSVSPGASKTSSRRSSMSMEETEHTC
GPR151 activ = activators of human GPR151, primary screen, cell-based, PathHunter beta-arrestin, luminescence | G-protein coupled receptor 151 (Homo sapiens), Q8TDV0 | PathHunter beta-arrestin GPR151 cells | activation, % at 11.2 µM | hit rate 1% among 650,000 | AID 1508602, 2020; in the data active = activation above about 4.9%;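 note: 0% = median of compound wells and 100% = cells with positive control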
MITF confirm = MITF inhibitors, retest of hits, confirmation, biochemical, AlphaScreen, triplicate; shares compounds with MITF inh; AlphaScreen MITF homodimerization, biotin/His-MITF beads; inhibition, % at 2.6 µM; hit rate 16% among 4,700; AID 1259372, 2018;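 active = inhibition above a cutoff derived from the DMSO control wells, cut at about 28% in these data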;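 note: 0% = MITF dimer wells with DMSO only; inhibitors lower the bead chemiluminescence by keeping MITF from dimerizing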
AS interf DR = AlphaScreen optical interference compounds, dose response, counter-screen, biochemical, HTS. AlphaScreen optical interference counterscreen, cell-free. IC50, µM. AID 1259373, 2018. hit rate 6% among 480. shares compounds with MITF inh; call rule not given here
AS interf ctr = AlphaScreen optical interference compounds, counter-screen for MITF inhibitor project, biochemical, triplicate; inhibition, % at 2.6 µM; hit rate 7.6% among 4,700; shares compounds with MITF inh; LysRS AlphaScreen counterscreen, signal interference; AID 1259376, 2018;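 active = inhibition above a cutoff derived from the DMSO control wells, cut at about 30% in these data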
Active calls of the source: *. The list is not random: actives were taken first. Their share in the collection is about 3.4%.

`Cc1cc(OCC(=O)Nc2ccc(-c3nc4cc(C(C)C)ccc4o3)cc2)cc(C)c1Cl` gave TEAD-YAP inh 6, FBW7 act 0, MITF inh 20 and GPR151 activ -1.
Screening Fc1ccc(-c2cc(N3CCC4(CC3)OCCO4)nc(-c3ccccn3)n2)cc1 returned TEAD-YAP inh 15, FBW7 act 0, MITF inh 9 and GPR151 activ -1.
For Cc1noc(C)c1COC(=O)c1cc(S(=O)(=O)N2CCOCC2)c(Cl)cc1Cl the results were TEAD-YAP inh 3, FBW7 act 0, MITF inh 9 and GPR151 activ 1.
For CCOc1ccc(N2CC(C(=O)NC(C)c3ccccc3)CC2=O)cc1 (stereo unspecified) the results were TEAD-YAP inh 0, FBW7 act 0, MITF inh 11 and GPR151 activ -2.
Screening Cc1ccc([N+](=O)[O-])cc1S(=O)(=O)Nc1ccc(Nc2ncccc2[N+](=O)[O-])cc1 returned TEAD-YAP inh -8, FBW7 act 0, MITF inh 97*, GPR151 activ 1, MITF confirm 97*, AS interf DR >6.6 and AS interf ctr -6.
COc1ccc(Cl)cc1NC(=O)N1CCC(Cn2cnc3ccccc32)CC1 was read as TEAD-YAP inh -5, FBW7 act 0, MITF inh 47 and GPR151 activ 2.
Cc1ccc(C)n1C(Cc1c[nH]c2ccccc12)C(=O)O (stereo unspecified) was read as TEAD-YAP inh -6, FBW7 act -1, MITF inh 87*, GPR151 activ -1, MITF confirm 73*, AS interf DR >6.5 and AS interf ctr 14.
CCOC(=O)c1oc(-c2ccc(F)cc2)nc1C was read as TEAD-YAP inh -6, FBW7 act 0, MITF inh 67*, GPR151 activ 5, MITF confirm 14 and AS interf ctr 17.
CC(=O)OC1C2CC(C1Br)C(C(F)(F)F)(C(F)(F)F)N2 (stereo unspecified) was read as TEAD-YAP inh -4, FBW7 act 0, MITF inh 55*, GPR151 activ 0, MITF confirm -4 and AS interf ctr -2.
Screening CC1CCCC(N2CCN(C(=O)c3ccncc3)CC2)C1 (stereo unspecified) returned TEAD-YAP inh -5, FBW7 act 0, MITF inh 53*, GPR151 activ 2, MITF confirm -6 and AS interf ctr -5.
For O=C(NCc1ccccc1)c1ccnc(NCCN2CCOCC2)c1 the results were TEAD-YAP inh 2, FBW7 act 0, MITF inh 3 and GPR151 activ -1.
Screening C=C(C)CN(CC)C(=O)C1CCN(Cc2cc(OC)c(OC)c(OC)c2)CC1 returned TEAD-YAP inh 5, FBW7 act 0, MITF inh 56*, GPR151 activ 1, MITF confirm 10 and AS interf ctr 14.
COc1cc(C(=O)N2CCN(Cc3cccnc3)CC2)cc(OC)c1OC was read as TEAD-YAP inh -3, FBW7 act 1, MITF inh 54*, GPR151 activ 0, MITF confirm 2 and AS interf ctr 0.
`C[C@@H](OCc1ccccc1)[C@@H]1NC(=O)[C@H]2CN(C(=O)NCc3ccccc3)CCN2C1=O` gave TEAD-YAP inh 10, FBW7 act 0, MITF inh 76*, GPR151 activ -1, MITF confirm 71*, AS interf DR >6.5 and AS interf ctr -13.
Screening COc1cc(COc2ccc3ccc(=O)oc3c2)cc(OC)c1OC returned TEAD-YAP inh 4, FBW7 act 0, MITF inh 0 and GPR151 activ -1.
`CCCCCCNC(=O)C1C2C=CC(C2)C1C(=O)O` (stereo unspecified) gave TEAD-YAP inh 7, FBW7 act 0, MITF inh 25 and GPR151 activ 1.
For O=C(c1cccc(F)c1)N1CCN(CC2CC3C=CC2C3)CC1 (stereo unspecified) the results were TEAD-YAP inh -6, FBW7 act 0, MITF inh 58*, GPR151 activ 0, MITF confirm -23 and AS interf ctr 4.
`COc1ccc(CN2C(=O)C3C(C(=O)Nc4cccc(C)c4)C4C=CC3(O4)C2C(=O)NC2CCCCC2C)cc1` (stereo unspecified) gave TEAD-YAP inh 1, FBW7 act 0, MITF inh -5 and GPR151 activ -2.
For COc1ccccc1C(=O)Nc1ccc(C2(C#N)CCCC2)cc1 the results were TEAD-YAP inh -43, FBW7 act 0, MITF inh 65*, GPR151 activ -1, MITF confirm 10 and AS interf ctr 6.
Screening CCNc1cc(C)nc(N2CCN(C(=O)c3c(F)cccc3Cl)CC2)n1 returned TEAD-YAP inh 2, FBW7 act 0, MITF inh 13 and GPR151 activ -1.
O=[N+]([O-])c1ccc(S(=O)(=O)N2CCN(Cc3ccccc3Br)CC2)cc1 was read as TEAD-YAP inh -7, FBW7 act 0, MITF inh 80*, GPR151 activ 0, MITF confirm 12 and AS interf ctr 9.
COc1ccc(S(=O)(=O)N2CCn3cccc3C2c2ccccc2F)cc1C (stereo unspecified) was read as TEAD-YAP inh 3, FBW7 act 0, MITF inh 58*, GPR151 activ 0, MITF confirm 3 and AS interf ctr -1.
C=CCOc1cccc(/C=N/n2c(=O)[nH]c3cc(OC)c(OC)cc3c2=O)c1 was read as TEAD-YAP inh 1, FBW7 act 0, MITF inh -8 and GPR151 activ -1.
Screening COc1cc(NC(=O)c2sc3nc(N)c(C#N)cc3c2N)cc(OC)c1OC returned TEAD-YAP inh -11, FBW7 act 0, MITF inh 29 and GPR151 activ 1.
For CCOc1ccc2nc3sc(C(=O)NCC4CCCO4)c(N)c3cc2c1 (stereo unspecified) the results were TEAD-YAP inh -1, FBW7 act 0, MITF inh -9 and GPR151 activ 0.
COc1ccccc1CC(=O)Nc1ccc(C)cc1C was read as TEAD-YAP inh -2, FBW7 act 0, MITF inh -13 and GPR151 activ -2.
COc1ccc(CCNc2ncnc3c2cnn3C)cc1OC was read as TEAD-YAP inh 14, FBW7 act 0, MITF inh -3 and GPR151 activ 0.
